According to the supplement of paper PMC6089552:
Hit rate of the full screen: of about 3,200 compounds, about 300 (9.4%) showed activity. The list comes from a sample in which actives are over-represented; it also holds similar structures and randomly drawn compounds.

Test system: A673/TR/shEF
Assay: cell viability (LOESS-normalised, relative to median of negative controls) (log2 ratio); higher = more viable cells (less compound effect), active = hit call of the paper (over 3 MAD below the median)
Details: treatment time: 72 h
Summary of the method: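 A673/TR/shEF Ewing sarcoma cells were plated at 1,500 per well in 384-well plates and cultured with or without doxycycline, added 24 h before compounds, to induce EWS-FLI1 shRNA knockdown. Library compounds at two or more concentrations, alongside DMSO controls, were applied for three days. Cell viability was measured by CellTiter-Glo luminescence on an Envision reader. Readings were LOESS-corrected per plate, divided by the median of negative controls and log2-transformed, and hits were wells lying at least three median absolute deviations from the median of all screened wells.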

[1] = 0.25 µM, library screen: screen1, EWS-FLI1 expression: high (no doxycycline)
[2] = 0.25 µM, library screen: screen1, EWS-FLI1 expression: low (doxycycline-induced shRNA knockdown)
[3] = 2.5 µM, library screen: screen1, EWS-FLI1 expression: high (no doxycycline)
[4] = 2.5 µM, library screen: screen1, EWS-FLI1 expression: low (doxycycline-induced shRNA knockdown)
[5] = 0.025 µM, library screen: screen2, EWS-FLI1 expression: high (no doxycycline)
[6] = 0.025 µM, library screen: screen2, EWS-FLI1 expression: low (doxycycline-induced shRNA knockdown)
[7] = 0.25 µM, library screen: screen2, EWS-FLI1 expression: high (no doxycycline)
[8] = 0.25 µM, library screen: screen2, EWS-FLI1 expression: low (doxycycline-induced shRNA knockdown)
[9] = 2.5 µM, library screen: screen2, EWS-FLI1 expression: high (no doxycycline)
[10] = 2.5 µM, library screen: screen2, EWS-FLI1 expression: low (doxycycline-induced shRNA knockdown)
[11] = 25 µM, library screen: screen2, EWS-FLI1 expression: high (no doxycycline)
[12] = 25 µM, library screen: screen2, EWS-FLI1 expression: low (doxycycline-induced shRNA knockdown)

Measured: cell viability (log2)

CC1(C)C(=O)C=C[C@]2(C)C3CC[C@@]4(C)[C@H](c5ccoc5)C[C@H]5O[C@]54C3[C@H](O)CC12 (some centres undefined)
inactive: [1] 0.0404 | [2] 0.00309 | [3] 0.102 | [4] 0.0462

C[C@H]1C(=O)O[C@@H]2CCN3CC=C(COC(=O)[C@](C)(O)[C@]1(C)O)[C@H]23
inactive: [5] 0.0665 | [6] 0.0541 | [1] 0.00981 | [2] 0.0549 | [7] 0.122 | [8] 0.0363 | [3] 0.0901 | [4] 0.111 | [9] 0.0833 | [10] 0.0416 | [11] 0.0406 | [12] 0.0625

COC(=O)[C@]1(C)CC[C@]2(C)CC[C@]3(C)C4=CCc5c(cc(O)c(O)c5C)[C@]4(C)CC[C@@]3(C)[C@@H]2C1
inactive: [1] 0.0264 | [2] 0.158
active: [3] -1.44 | [4] -0.357

COC(=O)[C@]1(C)CC[C@]2(C)CC[C@]3(C)C4=CC=C5C(=CC(=O)C(O)=C5C)[C@]4(C)CC[C@@]3(C)[C@@H]2C1
active: [3] -2.91 | [4] -3.05
inactive: [1] -0.0347 | [2] 0.133

Cc1c(O)c(O)cc2c1CC=C1[C@@]2(C)CC[C@@]2(C)[C@@H]3C[C@](C)(C(=O)O)CC[C@]3(C)CC[C@]12C
inactive: [1] 0.102 | [2] 0.0187 | [3] 0.0348 | [4] 0.22

CC1=C(O)C(=O)C=C2C1=CC=C1[C@@]2(C)CC[C@@]2(C)[C@@H]3C[C@](C)(C(=O)O)CC[C@]3(C)CC[C@]12C
inactive: [5] 0.14 | [6] 0.0632 | [1] 0.0936 | [2] 0.0786 | [7] 0.154 | [8] 0.0872 | [4] 0.0632
active: [3] -1.03 | [9] -4.23 | [10] -0.301 | [11] -4.23 | [12] -3.9

NCC(CC(=O)O)c1ccc(Cl)cc1 (centres undefined)
inactive: [1] 0.0966 | [2] 0.12 | [7] 0.221 | [8] 0.138 | [3] 0.123 | [4] 0.15 | [9] 0.124 | [10] 0.0836

CCC(N)C(O)c1ccc(O)c(O)c1 (centres undefined)
inactive: [1] 0.161 | [2] 0.0223 | [3] 0.0883 | [4] 0.0282

C[C@]12CC[C@H](O)CC1=CC[C@@H]1[C@@H]2CC[C@]2(C)C(=O)CC[C@@H]12
inactive: 0.103 µM, library screen: screen3, EWS-FLI1 expression: high (no doxycycline) -0.0409 | 0.103 µM, library screen: screen3, EWS-FLI1 expression: low (doxycycline-induced shRNA knockdown) 0.0562 | [1] 0.164 | [2] 0.131 | [7] 0.133 | [8] 0.0866 | 0.308 µM, library screen: screen3, EWS-FLI1 expression: high (no doxycycline) 0.0564 | 0.308 µM, library screen: screen3, EWS-FLI1 expression: low (doxycycline-induced shRNA knockdown) 0.076 | 0.926 µM, library screen: screen3, EWS-FLI1 expression: high (no doxycycline) -0.013 | 0.926 µM, library screen: screen3, EWS-FLI1 expression: low (doxycycline-induced shRNA knockdown) 0.0349 | [3] 0.137 | [4] 0.104 | [9] 0.173 | [10] 0.152 | 2.8 µM, library screen: screen3, EWS-FLI1 expression: high (no doxycycline) 0.0481 | 2.8 µM, library screen: screen3, EWS-FLI1 expression: low (doxycycline-induced shRNA knockdown) 0.0405 | 8.3 µM, library screen: screen3, EWS-FLI1 expression: high (no doxycycline) 0.0125 | 8.3 µM, library screen: screen3, EWS-FLI1 expression: low (doxycycline-induced shRNA knockdown) 0.0569 | 25 µM, library screen: screen3, EWS-FLI1 expression: high (no doxycycline) -0.0287 | 25 µM, library screen: screen3, EWS-FLI1 expression: low (doxycycline-induced shRNA knockdown) -0.0258

CCC(C)C(=O)O[C@@H]1C[C@@]2(C)[C@H](c3ccoc3)OC(=O)CC23OC2(C)OC14C1(C)[C@@H](CC(=O)OC)C5(C)CC1(O)C(O)([C@@H](OC(C)=O)C43O2)[C@H]5OC(=O)C1(C)OC1C (some centres undefined)
inactive: [1] 0.0892 | [2] 0.0664 | [3] 0.0941 | [4] 0.178

O=C(O)COc1cc(Cl)c(Cl)cc1Cl
inactive: [1] 0.0712 | [2] 0.0603 | [3] 0.0828 | [4] 0.0118

c1ccc2c3c([nH]c2c1)CNCC3
inactive: [1] 0.101 | [2] 0.0693 | [3] 0.2 | [4] 0.0982

FC(F)(F)c1cccc(N2CCNCC2)c1
inactive: [1] 0.112 | [2] 0.0689 | [3] 0.176 | [4] 0.0985

CN1C2CCC1CC(OC(c1ccccc1)c1ccc(Cl)cc1)C2 (centres undefined)
inactive: [7] 0.142 | [8] 0.124 | [9] 0.232 | [10] 0.111

CC(C)CC(NC(=O)C(Cc1ccccc1)NC(=O)CNC(=O)CNC(=O)C(N)Cc1ccc(O)cc1)C(=O)O (centres undefined)
inactive: [1] 0.0697 | [2] 0.0904 | [3] 0.0902 | [4] 0.179

Cc1c2ccncc2c(C)c2c1[nH]c1ccccc12
active: [9] -0.136
inactive: [7] 0.0843 | [8] 0.00884 | [10] -0.00745

c1ccc2c(c1)[nH]c1cnccc12
inactive: [1] 0.0149 | [2] -0.0111 | [3] 0.101 | [4] 0.0791

Cc1nccc2c1[nH]c1ccccc12
inactive: [1] 0.0742 | [2] 0.0176 | [7] 0.227 | [8] 0.0311 | [3] 0.126 | [4] 0.136 | [9] 0.107 | [10] 0.0839

Cc1ccccc1O
inactive: [1] 0.162 | [2] 0.0964 | [3] 0.189 | [4] 0.175

COC(C)(C)CCCC(C)C/C=C/C(C)=C/C(=O)OC(C)C (centres undefined)
inactive: [1] -0.00169 | [2] 0.0238 | [3] 0.116 | [4] 0.0204

c1ccc2c(N3CCNCC3)cccc2c1
active: [9] -0.803 | [10] -0.746
inactive: [7] 0.144 | [8] -0.113

COc1ccccc1N1CCNCC1
inactive: [1] 0.0547 | [2] 0.0205 | [7] 0.228 | [8] 0.0463 | [3] 0.105 | [4] 0.112 | [9] 0.201 | [10] 0.0929

c1ccc2nc(N3CCNCC3)ccc2c1
inactive: [1] 0.0719 | [2] 0.0592 | [7] 0.196 | [8] 0.0365 | [3] 0.0383 | [4] 0.12 | [9] 0.14 | [10] 0.00635

C[C@]12Cc3cn4c(nc3C=C1CCC1C2CC[C@@]2(C)[C@H]1CC[C@@]2(O)C#N)nc1ccccc14 (some centres undefined)
inactive: [7] 0.119 | [8] 0.112 | [9] 0.295 | [10] 0.0843
